From publication PMC11062922 (Nature Chemical Biology, 2023)
Read-outs that look alike come from different tables or passages of the source.

Columns and labels:
Design in all cases: species or system human, MV4-11 + K-562 + COLO205 + SK-N-BE2 + OVCAR-8
MAP2K2 = settings: read-out: apparent Kd, n = 1
MAP4K3 = settings: read-out: apparent Kd, compound concentrations: 100 nM and 1000 nM (sheet 'Samples'), n = 1
MAP4K5 = settings: read-out: apparent Kd, compound concentrations: 100 nM and 1000 nM (sheet 'Samples'), n = 1
RPS6KA1 = settings: read-out: apparent Kd, compound concentrations: 100 nM and 1000 nM (sheet 'Samples'), n = 1
STK11 = settings: read-out: apparent Kd, compound concentrations: 100 nM and 1000 nM (sheet 'Samples'), n = 1
AKT2 = settings: read-out: apparent Kd, compound concentrations: 100 nM and 1000 nM (sheet 'Samples'), n = 1
AKT3 = settings: read-out: apparent Kd, n = 1
NEK9 = settings: read-out: apparent Kd, compound concentrations: 100 nM and 1000 nM (sheet 'Samples'), n = 1
ACVR1 = settings: read-out: apparent Kd, n = 1
PIK3C2A = settings: read-out: apparent Kd, compound concentrations: 100 nM and 1000 nM (sheet 'Samples'), n = 1
DDR1 = settings: read-out: apparent Kd; compound concentrations: 100 nM and 1000 nM (sheet 'Samples'), CATDS: 4.92942958534755E-2; n = 1
TP53RK = settings: read-out: apparent Kd; compound concentrations: 100 nM and 1000 nM (sheet 'Samples'), CATDS: 4.7970425138991198E-2; n = 1
PIK3C3 = settings: read-out: apparent Kd; compound concentrations:100 nM and 1000 nM (sheet 'Samples'); n = 1
TAOK1 = settings: read-out: apparent Kd, n = 1
CDK10 = settings: read-out: apparent Kd; compound concentrations: 100 nM and 1000 nM (sheet 'Samples'), CATDS: 2.6189541098699299E-2; n = 1
MAP4K2 = settings: read-out: apparent Kd; compound concentrations: 100 nM and 1000 nM (sheet 'Samples'), CATDS: 1.18083453898033E-2; n = 1
SLK = settings: read-out: apparent Kd; compound concentrations: 100 nM and 1000 nM (sheet 'Samples'), CATDS: 7.3686549547766099E-3; n = 1
TGFBR1 = settings: read-out: apparent Kd; compound concentrations: 100 nM and 1000 nM (sheet 'Samples'), CATDS: 6.2904955022957598E-3; n = 1
[1] = compound concentrations:100 nM and 1000 nM (sheet 'Samples')

COc1cc[nH]c1/C=C1\C(=O)Nc2ccc(F)c(C#CC3(O)CCNCC3)c21.Cl [RO0282986-001]
potency estimated from few doses (MAP2K2; compound concentrations: 100 nM and 1000 nM (sheet 'Samples'), CATDS: 1.07586832750675E-2): 1.01 µM | potency estimated from few doses (MAP4K3; CATDS: 9.73261825141249E-3): 1.47 µM | potency estimated from few doses (MAP4K5; CATDS: 8.9413368005166593E-3): 2.19 µM | potency estimated from few doses (RPS6KA1; CATDS: 9.1961356652332602E-3): 1.9 µM | potency estimated from few doses (STK11; CATDS: 1.0901325293505499E-2): 0.966 µM

c1cnn2ncc(-c3ccnc(Nc4ccc5c(c4)OCCO5)n3)c2c1 [GW806290X]
potency estimated from few doses (AKT2; CATDS: 2.25042579106303E-2): 1.3 µM | potency estimated from few doses (AKT3; compound concentrations: 100 nM and 1000 nM (sheet 'Samples'), CATDS: 2.0651194958325798E-2): 1.77 µM | potency estimated from few doses (MAP2K2; compound concentrations: 100 nM and 1000 nM (sheet 'Samples'), CATDS: 2.1479851181110499E-2): 1.53 µM | potency estimated from few doses (NEK9; CATDS: 2.42273764121115E-2): 1.03 µM

NCC(NC(=O)c1cc(-c2cn[nH]c2)c(-c2ccnc3[nH]ccc23)s1)c1ccccc1.NCC(NC(=O)c1cc(-c2cn[nH]c2)c(-c2ccnc3[nH]ccc23)s1)c1ccccc1.O=C(O)C(F)(F)F.O=C(O)C(F)(F)F (centres unmarked) [GSK1325775A]
potency estimated from few doses (ACVR1; compound concentrations: 100 nM and 1000 nM (sheet 'Samples'), CATDS: 3.5400947915422802E-2): 1.18 µM

CCN(CC)Cc1ccc(Nc2nccc(-c3cnn4ncccc34)n2)cc1 [GW780056X]
potency estimated from few doses (NEK9; CATDS: 2.0464339173062999E-2): 1.22 µM

COc1cc(Nc2nccc(-c3cnn4ncccc34)n2)cc(OC)c1 [GW801372X]
potency estimated from few doses (ACVR1; compound concentrations: 100 nM and 1000 nM (sheet 'Samples'), CATDS: 2.2901948138858801E-2): 0.739 µM | potency estimated from few doses (NEK9; CATDS: 4.3233777925034599E-2): 0.142 µM | potency estimated from few doses (PIK3C2A; CATDS: 1.7083513618659799E-2): 2.26 µM

CN(c1ccc(NC(=O)NCCN2CCOCC2)cc1)c1ccnc(Nc2ccc(CS(C)(=O)=O)cc2)n1.Cl [GW830365A]
potency estimated from few doses (DDR1): 1.36 µM

O=C1N=C(NCc2cccs2)O/C1=C\c1ccc2ncccc2c1 [RO4624208-000]
potency estimated from few doses (TP53RK): 1.61 µM

CNCc1ccc(-c2cc(-c3nc(-c4ccc(S(=O)(=O)C(C)C)cc4)cnc3N)on2)cc1 [VE-822]
potency estimated from few doses (ACVR1; [1]): 0.081 µM | potency estimated from few doses (AKT3; [1]): 1.76 µM | potency estimated from few doses (MAP2K2; [1]): 1.7 µM | potency estimated from few doses (PIK3C3): 0.5 µM

CCCc1cc(N2CCCN(C)CC2)nc2sc3c(N)ncnc3c12 [BI00604564]
potency estimated from few doses (AKT3; compound concentrations: 100 nM and 1000 nM (sheet 'Samples'), CATDS: 0.13900414431421401): 1.92 µM

CNCC#Cc1c(F)ccc2c1/C(=C/c1[nH]ccc1OC)C(=O)N2.Cl [RO0281601-001]
potency estimated from few doses (STK11; CATDS: 2.1927929235579201E-2): 1.93 µM

CCn1c(-c2nonc2N)nc2c(C#CC(C)(C)O)nc(O[C@@H](CN)c3ccccc3)cc21.O=C(O)C(F)(F)F [GSK1007102B]
potency estimated from few doses (AKT3; [1]): 0.719 µM

COC(=O)c1cccc(NC(=O)NC2CCN(c3ccnc(Nc4cc(OC)c(OC)c(OC)c4)n3)C2)c1 (centres unmarked) [GSK1379767A]
potency estimated from few doses (MAP2K2; compound concentrations: 100 nM and 1000 nM (sheet 'Samples'), CATDS: 9.7469990790668801E-2): 1.88 µM | potency estimated from few doses (PIK3C2A; CATDS: 9.3691802712770805E-2): 2.08 µM

c1ccc(-c2n[nH]cc2Nc2ccnc3ccccc23)nc1 [GW694077X]
potency estimated from few doses (AKT2; CATDS: 2.2309238886047199E-2): 2.35 µM | potency estimated from few doses (PIK3C2A; CATDS: 2.3388870990997498E-2): 1.9 µM

NC(=O)c1cc(-c2ccccc2)cc2c(C3CCNCC3)c[nH]c12 [GSK301362A]
potency estimated from few doses (TAOK1; [1]): 1.5 µM

O=C(O)C(F)(F)F.O=C(O)C(F)(F)F.O=c1[nH]ccc2nc(N[C@@H]3CCCNC3)nc(Nc3ccc(S(=O)(=O)N4CCOCC4)cc3)c12.O=c1[nH]ccc2nc(N[C@@H]3CCCNC3)nc(Nc3ccc(S(=O)(=O)N4CCOCC4)cc3)c12 [GSK2177277A]
potency estimated from few doses (ACVR1; compound concentrations: 100 nM and 1000 nM (sheet 'Samples'), CATDS: 7.8898197775333495E-3): 0.605 µM | potency estimated from few doses (CDK10): 0.032 µM | potency estimated from few doses (MAP2K2; compound concentrations: 100 nM and 1000 nM (sheet 'Samples'), CATDS: 5.9505583835806203E-3): 2.52 µM | potency estimated from few doses (MAP4K2): 0.173 µM | potency estimated from few doses (MAP4K3; CATDS: 1.3665369195518201E-2): 0.12 µM | potency estimated from few doses (MAP4K5; CATDS: 2.1531310564231101E-2): 0.0457 µM | potency estimated from few doses (RPS6KA1; CATDS: 7.3742407001506898E-3): 0.792 µM | potency estimated from few doses (SLK): 0.794 µM | potency estimated from few doses (TAOK1; compound concentrations: 100 nM and 1000 nM (sheet 'Samples'), CATDS: 1.8448588679872001E-2): 0.0619 µM | potency estimated from few doses (TGFBR1): 1.74 µM
